# From ChEMBL document CHEMBL1961873, “Compounds: GSK PKIS; Assays: Nanosyn kinase panel” (2012)
# Several values for one entry are separate records, joined by “and”; a condition that tells them apart may be missing. Equal entries are not always repeated.
# Legend:
# [1] = tested on: Epidermal growth factor receptor (Homo sapiens), P00533 [T790M]; settings: at 1 µM
# [2] = tested on: Epidermal growth factor receptor (Homo sapiens), P00533 [L858R,T790M]; settings: at 0.1 µM
# [3] = tested on: Epidermal growth factor receptor (Homo sapiens), P00533 [L858R,T790M]; settings: at 1 µM
# [4] = target: Ephrin type-A receptor 2 (Homo sapiens) (UniProt P29317); settings: at 0.1 µM
# Chain of Ephrin type-A receptor 2 (Homo sapiens) (P29317 whole entry): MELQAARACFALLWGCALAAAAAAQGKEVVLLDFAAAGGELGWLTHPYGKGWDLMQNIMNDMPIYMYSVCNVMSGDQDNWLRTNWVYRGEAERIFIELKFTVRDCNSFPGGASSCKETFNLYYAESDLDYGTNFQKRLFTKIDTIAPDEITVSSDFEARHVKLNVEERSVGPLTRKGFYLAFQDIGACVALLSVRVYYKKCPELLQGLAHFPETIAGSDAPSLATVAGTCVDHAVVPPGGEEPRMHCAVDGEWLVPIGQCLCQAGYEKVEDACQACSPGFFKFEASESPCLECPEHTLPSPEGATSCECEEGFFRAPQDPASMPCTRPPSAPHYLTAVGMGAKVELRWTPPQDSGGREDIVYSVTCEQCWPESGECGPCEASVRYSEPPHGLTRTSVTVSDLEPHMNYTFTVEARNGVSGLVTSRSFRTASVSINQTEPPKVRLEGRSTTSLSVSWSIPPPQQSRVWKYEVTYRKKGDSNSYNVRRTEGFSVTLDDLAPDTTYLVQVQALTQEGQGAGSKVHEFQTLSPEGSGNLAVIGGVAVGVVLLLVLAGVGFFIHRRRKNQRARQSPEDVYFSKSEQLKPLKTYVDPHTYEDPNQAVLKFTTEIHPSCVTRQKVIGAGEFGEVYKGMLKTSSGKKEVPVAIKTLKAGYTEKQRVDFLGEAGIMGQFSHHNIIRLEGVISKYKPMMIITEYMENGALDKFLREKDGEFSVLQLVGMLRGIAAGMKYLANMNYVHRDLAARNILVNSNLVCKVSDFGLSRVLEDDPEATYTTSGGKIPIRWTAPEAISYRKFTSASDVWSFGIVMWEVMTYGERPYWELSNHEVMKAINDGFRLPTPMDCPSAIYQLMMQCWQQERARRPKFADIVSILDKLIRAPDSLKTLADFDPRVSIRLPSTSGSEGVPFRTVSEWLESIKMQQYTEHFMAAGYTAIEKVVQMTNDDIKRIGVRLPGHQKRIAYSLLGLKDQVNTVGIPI
# [5] = target: Ephrin type-A receptor 2 (Homo sapiens) (UniProt P29317); settings: at 1 µM
# [6] = target: T1, Ephrin type-A receptor 3 (Homo sapiens) (UniProt P29320); settings: at 0.1 µM
# T1 sequence (whole entry): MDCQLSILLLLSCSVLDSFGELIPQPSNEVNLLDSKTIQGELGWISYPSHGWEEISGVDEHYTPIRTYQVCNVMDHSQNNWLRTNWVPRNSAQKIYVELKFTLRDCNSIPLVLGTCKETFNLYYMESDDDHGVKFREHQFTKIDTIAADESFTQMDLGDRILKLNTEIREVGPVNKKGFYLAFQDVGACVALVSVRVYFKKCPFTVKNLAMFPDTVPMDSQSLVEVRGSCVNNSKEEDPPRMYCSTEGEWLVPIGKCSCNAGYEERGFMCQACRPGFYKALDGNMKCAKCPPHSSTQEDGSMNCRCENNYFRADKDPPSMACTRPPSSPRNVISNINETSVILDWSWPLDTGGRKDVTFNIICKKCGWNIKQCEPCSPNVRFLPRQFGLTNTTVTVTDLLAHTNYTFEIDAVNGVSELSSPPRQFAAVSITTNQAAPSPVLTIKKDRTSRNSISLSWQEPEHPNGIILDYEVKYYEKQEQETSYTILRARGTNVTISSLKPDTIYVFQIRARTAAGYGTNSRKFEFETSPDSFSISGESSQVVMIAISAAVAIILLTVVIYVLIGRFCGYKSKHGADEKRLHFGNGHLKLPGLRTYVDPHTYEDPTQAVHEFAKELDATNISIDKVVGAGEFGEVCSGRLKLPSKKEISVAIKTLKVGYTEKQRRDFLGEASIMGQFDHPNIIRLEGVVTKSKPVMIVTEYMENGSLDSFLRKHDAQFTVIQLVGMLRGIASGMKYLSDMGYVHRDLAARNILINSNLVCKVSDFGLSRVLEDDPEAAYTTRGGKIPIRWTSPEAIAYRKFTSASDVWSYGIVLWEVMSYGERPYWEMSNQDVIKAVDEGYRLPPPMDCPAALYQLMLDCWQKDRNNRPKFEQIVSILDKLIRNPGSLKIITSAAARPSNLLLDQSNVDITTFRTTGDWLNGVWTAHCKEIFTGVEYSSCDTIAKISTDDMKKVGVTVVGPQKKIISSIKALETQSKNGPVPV
# [7] = target: T1, Ephrin type-A receptor 3 (Homo sapiens); settings: at 1 µM
# [8] = target: Ephrin type-A receptor 4 (Homo sapiens) (UniProt P54764); settings: at 0.1 µM
# Chain of Ephrin type-A receptor 4 (Homo sapiens) (P54764 whole entry): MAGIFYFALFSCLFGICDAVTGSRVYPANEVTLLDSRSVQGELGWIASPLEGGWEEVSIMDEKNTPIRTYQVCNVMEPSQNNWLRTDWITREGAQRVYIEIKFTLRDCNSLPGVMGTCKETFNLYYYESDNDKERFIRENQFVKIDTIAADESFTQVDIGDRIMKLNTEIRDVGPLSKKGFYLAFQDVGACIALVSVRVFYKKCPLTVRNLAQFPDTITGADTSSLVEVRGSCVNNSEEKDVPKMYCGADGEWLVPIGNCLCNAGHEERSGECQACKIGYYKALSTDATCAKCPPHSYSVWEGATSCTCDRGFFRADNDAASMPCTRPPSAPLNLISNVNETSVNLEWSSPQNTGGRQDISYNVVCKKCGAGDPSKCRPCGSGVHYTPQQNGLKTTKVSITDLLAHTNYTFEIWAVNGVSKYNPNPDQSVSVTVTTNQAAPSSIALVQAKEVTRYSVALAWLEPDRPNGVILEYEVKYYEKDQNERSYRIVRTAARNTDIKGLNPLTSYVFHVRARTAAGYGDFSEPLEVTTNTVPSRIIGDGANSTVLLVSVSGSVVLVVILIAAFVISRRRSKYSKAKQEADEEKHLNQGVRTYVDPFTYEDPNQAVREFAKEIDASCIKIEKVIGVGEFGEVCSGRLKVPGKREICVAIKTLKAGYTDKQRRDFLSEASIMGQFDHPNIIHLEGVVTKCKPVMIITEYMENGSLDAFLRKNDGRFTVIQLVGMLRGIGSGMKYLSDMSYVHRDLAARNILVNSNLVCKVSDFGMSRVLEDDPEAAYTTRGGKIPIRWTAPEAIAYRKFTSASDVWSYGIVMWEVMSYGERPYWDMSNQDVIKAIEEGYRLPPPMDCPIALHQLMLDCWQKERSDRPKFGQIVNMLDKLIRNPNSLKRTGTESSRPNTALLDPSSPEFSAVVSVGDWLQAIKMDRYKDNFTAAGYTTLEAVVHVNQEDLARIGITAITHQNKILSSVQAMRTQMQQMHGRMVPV
# [9] = target: Ephrin type-A receptor 4 (Homo sapiens) (UniProt P54764); settings: at 1 µM
# [10] = target: T2, Ephrin type-B receptor 2 (Homo sapiens) (UniProt P29323); settings: at 0.1 µM;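 note: reported as mean inhibition of EPHB2, from the GSK PKIS dataset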
# T2 sequence (whole entry): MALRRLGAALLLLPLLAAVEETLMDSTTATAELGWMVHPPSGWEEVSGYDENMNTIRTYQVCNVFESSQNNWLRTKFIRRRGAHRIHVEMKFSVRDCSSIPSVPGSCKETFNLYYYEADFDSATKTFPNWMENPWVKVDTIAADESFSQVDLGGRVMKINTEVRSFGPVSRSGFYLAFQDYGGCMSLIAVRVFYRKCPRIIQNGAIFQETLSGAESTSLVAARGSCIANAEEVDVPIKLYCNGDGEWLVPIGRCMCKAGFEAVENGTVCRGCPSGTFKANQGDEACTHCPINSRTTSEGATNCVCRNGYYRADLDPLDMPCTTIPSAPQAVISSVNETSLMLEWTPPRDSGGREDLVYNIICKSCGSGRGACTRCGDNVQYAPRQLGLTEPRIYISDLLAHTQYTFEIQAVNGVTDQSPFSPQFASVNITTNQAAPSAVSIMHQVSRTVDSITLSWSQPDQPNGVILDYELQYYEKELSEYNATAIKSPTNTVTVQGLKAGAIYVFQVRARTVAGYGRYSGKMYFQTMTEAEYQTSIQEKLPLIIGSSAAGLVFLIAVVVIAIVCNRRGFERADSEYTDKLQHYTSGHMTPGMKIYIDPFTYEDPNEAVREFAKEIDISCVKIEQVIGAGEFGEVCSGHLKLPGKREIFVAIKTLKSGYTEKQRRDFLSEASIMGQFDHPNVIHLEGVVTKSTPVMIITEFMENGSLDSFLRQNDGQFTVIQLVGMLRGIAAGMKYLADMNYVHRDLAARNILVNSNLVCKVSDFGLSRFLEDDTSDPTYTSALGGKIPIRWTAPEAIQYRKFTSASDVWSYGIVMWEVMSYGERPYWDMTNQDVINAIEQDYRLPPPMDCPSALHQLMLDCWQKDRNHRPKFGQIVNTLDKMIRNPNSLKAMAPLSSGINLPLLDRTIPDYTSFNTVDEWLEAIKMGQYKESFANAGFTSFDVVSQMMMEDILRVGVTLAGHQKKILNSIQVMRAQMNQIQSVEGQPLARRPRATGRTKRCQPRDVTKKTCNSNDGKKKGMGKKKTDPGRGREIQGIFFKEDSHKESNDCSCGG
# Chain of Epidermal growth factor receptor (Homo sapiens), P00533 [L858R,T790M] (P00533 whole entry T790M/L858R, looked up): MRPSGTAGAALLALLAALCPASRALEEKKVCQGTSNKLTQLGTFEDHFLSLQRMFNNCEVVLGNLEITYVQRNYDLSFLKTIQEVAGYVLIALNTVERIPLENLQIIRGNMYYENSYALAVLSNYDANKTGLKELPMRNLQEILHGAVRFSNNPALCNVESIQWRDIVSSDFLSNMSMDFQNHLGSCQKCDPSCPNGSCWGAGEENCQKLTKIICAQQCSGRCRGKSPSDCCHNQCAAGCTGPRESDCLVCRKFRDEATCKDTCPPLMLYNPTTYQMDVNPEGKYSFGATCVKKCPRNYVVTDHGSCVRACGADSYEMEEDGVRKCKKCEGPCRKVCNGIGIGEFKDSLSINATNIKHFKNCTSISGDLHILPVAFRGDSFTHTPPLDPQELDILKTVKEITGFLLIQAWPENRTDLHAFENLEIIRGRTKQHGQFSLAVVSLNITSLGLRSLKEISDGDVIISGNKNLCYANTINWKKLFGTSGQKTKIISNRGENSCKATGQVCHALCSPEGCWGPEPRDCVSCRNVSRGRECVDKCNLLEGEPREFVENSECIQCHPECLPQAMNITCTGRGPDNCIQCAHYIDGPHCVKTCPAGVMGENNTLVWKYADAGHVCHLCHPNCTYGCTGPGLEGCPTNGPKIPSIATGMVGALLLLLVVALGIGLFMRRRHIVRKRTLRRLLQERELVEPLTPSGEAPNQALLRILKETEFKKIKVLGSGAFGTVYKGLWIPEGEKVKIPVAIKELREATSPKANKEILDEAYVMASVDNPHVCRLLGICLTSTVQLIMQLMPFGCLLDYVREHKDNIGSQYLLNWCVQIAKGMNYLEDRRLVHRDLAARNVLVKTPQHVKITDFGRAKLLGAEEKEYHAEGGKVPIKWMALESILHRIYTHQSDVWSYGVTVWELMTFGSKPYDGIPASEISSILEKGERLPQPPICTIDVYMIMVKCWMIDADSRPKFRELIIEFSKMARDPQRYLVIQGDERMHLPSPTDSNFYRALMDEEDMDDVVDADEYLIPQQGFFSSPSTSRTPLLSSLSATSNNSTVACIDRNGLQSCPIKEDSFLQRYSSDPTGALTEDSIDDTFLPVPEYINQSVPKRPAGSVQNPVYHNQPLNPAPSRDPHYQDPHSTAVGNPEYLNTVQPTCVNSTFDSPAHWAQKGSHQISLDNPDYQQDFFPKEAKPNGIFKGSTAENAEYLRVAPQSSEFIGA
# Chain of Epidermal growth factor receptor (Homo sapiens), P00533 [T790M] (P00533 whole entry T790M): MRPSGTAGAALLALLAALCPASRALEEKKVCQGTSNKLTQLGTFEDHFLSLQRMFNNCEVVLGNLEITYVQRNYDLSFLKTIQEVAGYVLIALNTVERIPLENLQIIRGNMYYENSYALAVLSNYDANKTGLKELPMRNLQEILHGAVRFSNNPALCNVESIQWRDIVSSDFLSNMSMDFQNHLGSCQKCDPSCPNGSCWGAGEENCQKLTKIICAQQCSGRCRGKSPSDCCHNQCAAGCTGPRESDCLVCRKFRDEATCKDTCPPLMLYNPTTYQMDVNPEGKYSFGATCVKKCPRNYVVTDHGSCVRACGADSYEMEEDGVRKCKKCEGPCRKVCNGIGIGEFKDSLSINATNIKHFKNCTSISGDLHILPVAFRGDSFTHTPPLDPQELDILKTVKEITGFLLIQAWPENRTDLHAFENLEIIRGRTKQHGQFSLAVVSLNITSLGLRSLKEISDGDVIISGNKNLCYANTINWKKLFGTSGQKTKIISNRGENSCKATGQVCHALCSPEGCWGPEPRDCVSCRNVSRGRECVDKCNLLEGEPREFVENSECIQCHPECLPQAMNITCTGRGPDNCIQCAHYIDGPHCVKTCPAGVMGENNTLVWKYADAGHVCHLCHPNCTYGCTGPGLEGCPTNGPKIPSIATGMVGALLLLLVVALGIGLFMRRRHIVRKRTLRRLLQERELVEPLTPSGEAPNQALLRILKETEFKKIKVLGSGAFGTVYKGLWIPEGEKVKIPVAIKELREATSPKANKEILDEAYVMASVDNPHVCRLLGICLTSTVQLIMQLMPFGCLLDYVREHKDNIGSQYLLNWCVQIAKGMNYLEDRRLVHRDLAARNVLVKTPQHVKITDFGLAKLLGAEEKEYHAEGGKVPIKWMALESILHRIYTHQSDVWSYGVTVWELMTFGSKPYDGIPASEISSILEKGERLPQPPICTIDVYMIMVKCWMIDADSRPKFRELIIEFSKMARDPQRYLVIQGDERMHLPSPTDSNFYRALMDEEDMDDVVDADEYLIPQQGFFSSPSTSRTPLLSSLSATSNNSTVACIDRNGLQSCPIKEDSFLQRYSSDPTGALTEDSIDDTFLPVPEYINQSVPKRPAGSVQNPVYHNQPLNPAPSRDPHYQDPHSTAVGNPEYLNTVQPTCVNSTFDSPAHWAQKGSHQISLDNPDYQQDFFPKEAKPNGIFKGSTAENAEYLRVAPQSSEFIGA
Structure (SMILES),inhibition [1],inhibition [2],inhibition [3],inhibition [4],inhibition [5],inhibition [6],inhibition [7],inhibition [8],inhibition [9],inhibition [10]
CS(=O)(=O)Nc1ccc(-c2ccc3c(NC(=O)C4CC4)n[nH]c3c2)cc1,0.23%,0.3%,0.93%,2.88%,1.54%,5.15%,4.1%,5.41%,1.08%,9.15%
Cc1nnc(-c2cccc(-c3ccc(C(=O)NCC4CC4)cc3)c2)o1,4.56%,2.93%,3.63%,1.56%,0.66%,5.76%,6.16%,11.3%,10.8%,11.1%
CC1(C)CC(n2cnc(-c3ccc(F)cc3)c2-c2ccnc(N)n2)CC(C)(C)N1,-1.34%,2.59%,1.85%,-2.86%,-2.93%,-0.75%,-0.11%,0.35%,-1.89%,0.78%
CS(=O)(=O)Nc1ccc(-c2cc(-c3ccccc3)cc(C(N)=O)c2N)cc1,-0.33%,1.11%,1.75%,-3.41%,-2.62%,0.48%,-0.2%,1.75%,4.07%,6.68%
Cc1cc(O)cc(C)c1/C=C/c1cncc(C(N)=O)c1,1.53%,0.06%,1.88%,8.68%,47.2%,5.13%,19.5%,18.6%,69.2%,16.3%
NC(=O)c1ccc2c(-c3ccnc(NCCCO)n3)c(-c3ccc(F)cc3)nn2c1,2.72%,4.41%,6.91%,2.54%,7.54%,5.24%,7.21%,11.8%,29.7%,9.21%
CN1CCC(n2cnc(-c3ccc(F)cc3)c2-c2ccnc(NCCO)n2)CC1,4.06%,1.79%,5.98%,2.31%,-0.04%,5.3%,5.33%,7.76%,14.7%,8.26%
Nc1ncnc2occ(-c3ccc(NC(=O)Nc4cc(C(F)(F)F)ccc4F)cc3)c12,-0.24% and 0.54%,0.74% and 1.93%,0.23% and -1.52%,22.4% and 1.32%,80.5% and 57%,,43.8% and 25.2%,,77.2% and 77.9%,55.4% and 55.7%
Fc1cccc(COc2ccc(Nc3ncncc3C#Cc3ccccc3)cc2Cl)c1,3.85%,3.98%,5.02%,4.2%,0.3%,4.46%,4.68%,9.27%,13.1%,8.04%
COc1cccc(Nc2nccc(-c3cnn4ncccc34)n2)c1,1.13%,4.75%,9.99%,1.1%,12.2%,4.37%,8.81%,9.73%,36.6%,9.43%
CC1=C(C(=O)Nc2ccc3[nH]ncc3c2)C(c2ccc(F)cc2)N=C(c2ccc(C(F)(F)F)nc2)N1 (stereo not given),0.81%,4.44%,-0.48%,-1.16%,-0.31%,3.49%,3.54%,5.75%,6.21%,8.47%
NS(=O)(=O)c1ccc(N/N=C2\C(=O)Nc3cccc(CCc4ccncc4)c32)cc1,0.76%,-0.13%,1.83%,-2.9%,-1.98%,0.59%,0.71%,3.79%,5.47%,4.47%
COC(=O)Nc1nc2cc(Oc3ccc(NC(=O)Nc4ccccc4)cc3)ccc2[nH]1,2.64%,-2.44%,2.14%,2.42%,3.37%,4.93%,1.33%,8.86%,11.2%,5.01%
CCS(=O)(=O)c1ccc(OC)c(Nc2ncc(-c3cccc(F)c3)o2)c1,3.03%,5.67%,2.98%,2.15%,9.85%,8.12%,17%,11.3%,33.5%,18.5%
N#Cc1cccc(Nc2ncc(-c3ccccc3)o2)c1,3.24%,0.29%,3.37%,1.14%,0.54%,2.39%,1.84%,6.35%,8.39%,2.84%
CC(C)c1ccc(-c2cc(-c3c[nH]nc3-c3ccccn3)ccn2)cc1,0.59%,-1.17%,-2.79%,-1.11%,-2.27%,2.58%,5.79%,6.74%,4.1%,7.84%
CN1CCN(Cc2ccc(-c3cc4ncnc(Nc5ccc(OCc6cccc(F)c6)c(Cl)c5)c4s3)o2)CC1,,,,-2.36% and 1.48%,-2.73% and 2.15%,2.75% and 5.84%,2.47% and 3.64%,4.95% and 10.4%,6.16% and 11.9%,5.13% and 6.55%
O=C1Nc2ccccc2/C1=C1\CCc2cc(O)ccc21,2.73%,1.8%,4.76%,2.66%,2%,6.06%,4.39%,7.97%,3.3%,3.53%
COc1cc(N2CCN(C(C)C)CC2)ccc1Nc1nc(Nc2cccc(F)c2C(=O)O)c2cc[nH]c2n1,24.9%,9.68%,48.9%,0.65%,-0.38%,2.98%,6.01%,8.47%,11.2%,9.96%
Nc1nccc(-c2c(-c3ccc(F)cc3)ncn2C2CCNCC2)n1,-1.82% and -1.43%,-3.77% and -2.58%,-3.38% and 2.32%,-1.11% and -2.31%,-3.3% and -3.19%,-5.79% and -0.55%,-3.63% and 1.63%,-7.34% and 0.75%,-6.76% and 4.23%,-3.07% and 5.6%
Cc1ccc(-c2cc3c(NC(=O)C4CC4)ncnc3o2)cc1,0.67%,1.96%,5.94%,3.08%,7.49%,3.73%,5.51%,8.88%,20.5%,9.13%
CCCNc1cccc(-n2ncc3c(N/N=C/c4ccncc4)ncnc32)c1,5.14%,1.81%,2.7%,3.57%,5.31%,3.09%,3.12%,4.65%,17.4%,-1.54%
COc1cc2c(cc1Nc1nc(Nc3cccc(F)c3C(N)=O)c3cc[nH]c3n1)N(C(=O)CN1CCN(C(C)C)CC1)CC2,27%,1.09%,47.3%,1.37%,0.53%,1.47%,0.43%,3.76%,4.41%,2.75%
Cc1c2ccc(N(C)c3ccnc(Nc4cccc(S(N)(=O)=O)c4)n3)cc2nn1C,3.28%,2.62%,13.1%,-1.48%,2.19%,0.79%,2.97%,8.51%,14.2%,5.88%
